Bioassay records from PubChem BioAssay.
Hits are enriched below; roughly 7.5% of the tested compounds scored in any of these assays.
ELG1 genotox – inducers of genotoxicity in HEK293T ELG1-luciferase cells; Potency, µM (doses to about 46 µM), most hits filed as activators; hit rate 1.3% among 330,000; HEK293T ELG1-luciferase reporter, luminescence, 16 h; AID 504466; note: nearly all actives have a fitted effect of over 60% in size
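HEK293T cells expressing luciferase-tagged ELG1 were exposed to compound or DMSO vehicle for 16 hr at 37 °C and 5% CO2. Luciferase activity was then measured with ONE-Glo after 30 min at room temperature.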
FLuc modulator – inhibits or activates purified firefly luciferase, miR-21 counter-screen. purified FLuc, Km substrates, luminescence inhibition. P08659. Potency, µM (series often up to 57.5 µM), actives largely listed as inhibitors. hit rate 6.9% among 360,000; note: nearly all actives have a fitted effect of over 55% in size
Target sequence (P08659 whole entry, looked up): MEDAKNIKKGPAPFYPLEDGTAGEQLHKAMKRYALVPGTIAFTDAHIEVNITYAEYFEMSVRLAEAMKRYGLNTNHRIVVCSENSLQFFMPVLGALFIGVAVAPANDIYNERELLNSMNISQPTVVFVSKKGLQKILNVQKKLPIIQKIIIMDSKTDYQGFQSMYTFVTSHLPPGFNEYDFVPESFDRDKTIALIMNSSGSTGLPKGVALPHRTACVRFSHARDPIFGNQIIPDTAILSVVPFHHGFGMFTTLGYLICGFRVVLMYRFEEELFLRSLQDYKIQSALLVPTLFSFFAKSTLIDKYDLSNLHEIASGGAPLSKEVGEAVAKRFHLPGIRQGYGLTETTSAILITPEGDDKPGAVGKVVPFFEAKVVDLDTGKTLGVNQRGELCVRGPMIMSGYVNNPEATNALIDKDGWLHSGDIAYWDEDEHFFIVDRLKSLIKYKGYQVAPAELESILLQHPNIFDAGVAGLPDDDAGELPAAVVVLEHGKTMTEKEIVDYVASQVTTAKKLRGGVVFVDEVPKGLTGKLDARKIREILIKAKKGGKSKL
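Purified P. pyralis luciferase, 10 nM final, with Km-level 10 uM D-luciferin and 10 uM ATP in 50 mM Tris acetate pH 7.5, 10 mM Mg acetate, 0.01% Tween-20, 0.05% BSA; 6-point qHTS titration about 60 µM downward; luminescence read.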
NPC1 prom act – activates the NPC1 promoter | Huh7 NPC1 promoter luciferase reporter, 24 h | Potency, µM (series often up to 9.22 µM), hits mostly activators | hit rate 2.4% among 320,000 | AID 485313; note: nearly all actives have a fitted effect of over 60% in size
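Cells: Huh7 expressing luciferase under the NPC1 promoter, 1500/well. Seeded 2 h, compound added, incubated 24 h at 37 °C. Luciferase reagent, 10 min ambient, then luminescence.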
SMN2 splice enh – enhancers of SMN2 splice variant expression; hit rate 2.8% among 210,000; HEK293 SMN2-luciferase splicing reporter, luminescence, 30-36 h; AID 1458; Potency, µM (titrated, usually from 46.1 µM), actives largely listed as activators; note: nearly all actives have a fitted effect of over 55% in size
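qHTS luciferase splicing reporter: luminescence rises when SMN2 exon 7 is included in transfected HEK293 cells. Compound exposure lasted 30-36 h at 37C, with 4.5 mM final sodium butyrate as control, followed by a ONE-Glo read.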
KinaseGlo FLuc – blocks Kinase-Glo luciferase, a counter-screen artifact | Q27757 | Kinase-Glo luciferase, ATP luminescence, 8 min | Potency, µM (doses to about 38.3 µM), most hits filed as inhibitors | hit rate 0.28% among 200,000; note: nearly all actives have a fitted effect of over 60% in size
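Compound is pinned into ATP-containing buffer (10 uM ATP, imidazole pH 7.2, 7 mM MgCl2). Kinase-Glo luciferase reagent is then added. Light output is recorded following an 8-min room-temperature incubation.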
Rab9 prom act – activates the Rab9 promoter; AID 485297; Potency, µM (doses to about 9.22 µM), actives largely listed as activators; hit rate 2.8% among 320,000; Huh7 Rab9 promoter-luciferase reporter, luminescence, 24 h; note: nearly all actives have a fitted effect of over 60% in size
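Using Huh7 cells stably transfected with Rab9 promoter–luciferase, compounds were incubated 24 h at 37 °C, 5% CO2; luciferase luminescence was read 10 min after reagent addition.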
A number is an active result; - = inactive; ? = inconclusive; . = not tested or not shown; [ ] = another dose, or the depositor's remark. Calls come from the whole dose curve; as a rule, active = well fitted curve in the direction sought with a large enough effect; inconclusive = small, poorly fitted or top-dose-only effect, or another doubt; inactive = no such curve, though single readings can be large; an effect the other way counts as inactive or inconclusive.

SMILES | ELG1 genotox | FLuc modulator | NPC1 prom act | SMN2 splice enh | KinaseGlo FLuc | Rab9 prom act
O=C(N/N=C/c1sc(N2CCCCC2)nc1-c1cccs1)C1CC1 | - | ? | - | - | - | -
O=C(/C=C/c1ccccc1)OCc1cnc(Cl)s1 | - | ? | - | - | - | -
O=C(Nc1cccnc1)c1cn(-c2ccccc2)nc1-c1cccs1 | - | 3.01µM | - | - | - | -
C1=C(CCNC2=NCCCCC2)CCCC1 | - | - | - | ? | - | -
CC(=O)C1=C(OC(=O)C(C)C)c2ccccc2S(=O)(=O)N1Cc1ccccc1 | . | - | . | . | . | .
C=CCn1c(=NC(=O)c2cccs2)sc2cccc(OC)c21 | - | 15.1µM | - | . | . | -
COc1ccccc1-c1nnc(-c2ccc(N3CCOCC3)cc2)o1 | - | 19µM | ? | 5.6µM | - | ?
CCc1nnc(NS(=O)(=O)c2ccc(NC(=O)/C=C/c3ccccc3Cl)cc2)s1 | - | 19µM | - | - | - | -
CC1CCc2c(C(=O)NCc3ccccn3)csc2C1 (stereo not given) | ? | 21.3µM | ? | ? | - | -
Cc1ccc(C(=O)Nc2ccc(F)cc2)o1 | - | ? | - | - | - | -
COc1ccc(NC(=O)Nc2cccc(C)n2)cc1 | 12µM | 8.5µM | ? | 11µM | - | ?
Cc1ccc(-c2nc(N3CCCC(C)C3)c3ccccc3n2)cc1 (stereo not given) | . | - | . | - | . | .
CN=c1scc(-c2ccc([N+](=O)[O-])cc2)n1/N=C/c1ccco1 | ? | ? | ? | . | - | 0.4µM
O=C1C(C=NCCN2CCOCC2)=C(O)c2ccccc21 | ? | 6.01µM | - | ? | - | -
Cc1cccc(C(=O)Nc2sc3c(c2C(=O)NC(C)C)CCCC3)c1 | . | - | . | - | . | .
CCCn1nnnc1SCC(=O)c1ccc2c(c1)OCCO2 | ? | 12µM | ? | - | - | ?
Cc1ccc2nc(SCc3cccc([N+](=O)[O-])c3)nc(C)c2c1 | - | - | - | - | - | -
O=C(O)c1cc(N2CCOCC2)nc2ccccc12 | - | - | - | . | . | -
COc1ccc(CNC(=O)c2cccnc2Sc2ccc(Cl)cc2)cc1 | - | - | - | - | - | -
CCN1CCN(C(=O)C(N)Cc2ccccc2)CC1 (stereo not given) | - | - | - | - | - | -
Cc1cccc(C(=O)NC2(C(F)(F)F)N=C(c3ccccc3)N(Cc3ccccc3)C2=O)c1 (stereo not given) | . | - | . | - | . | .
COc1ccc(-c2csc(NC(=O)c3ccccc3Br)c2C(=O)O)cc1 | - | ? | - | . | . | -
COc1ccc(CNc2ccc(C)c(C)c2)cc1 | ? | 15µM | ? | - | - | ?
O=C(N/N=C/c1cccc2ccccc12)c1cc(C2CC2)[nH]n1 | - | 10.7µM | - | . | . | -
NC(=O)c1sc2nc3c(c(-c4ccc(Cl)cc4)c2c1N)CCCC3 | - | - | - | - | - | -
SMILES | ELG1 genotox | FLuc modulator | NPC1 prom act | SMN2 splice enh | KinaseGlo FLuc | Rab9 prom act
CCOC(=O)CNC(=O)c1cc(-c2ccc3c(c2)OCCO3)oc1C | ? | 9.5µM | - | - | - | -
Cc1ccc(C(=O)CSc2ccc(-c3ccccc3)nn2)cc1 | - | ? | - | - | - | -
O=C(Nc1cccc(Cl)c1)Nc1nccs1 | - | 19µM | ? | - | - | ?
COc1ccc(-c2ccc(SCC(=O)N3CCCC3)nn2)cc1OC | - | ? | - | - | - | -
COc1ccc(C2CC(c3cccs3)=NN2S(C)(=O)=O)cc1 (stereo not given) | - | ? | ? | . | . | ?
Cc1ccc(C(=O)Nc2ccc3c(c2)CCC3)o1 | 3.3µM | 4.3µM | 3.2µM | 4.5µM | 13µM | 2.8µM
CC(=O)NS(=O)(=O)c1ccc(NC(=O)[C@@H]2CCCN2S(=O)(=O)c2ccc(Cl)cc2)cc1 | - | . | . | . | . | .
COc1ccc(C(=O)O/N=C(\C)c2ccccc2)cc1 | - | 0.67µM | - | - | 13µM | -
CC(C)CN(CC(C)C)C(=O)C1CCCN(S(=O)(=O)c2ccc3c(c2)oc(=O)n3C)C1 (stereo not given) | . | - | . | - | . | .
CCN1CCN(c2cc3c(cc2F)c(=O)c(S(=O)(=O)c2ccc(OC)cc2)cn3CC)CC1 | . | - | . | . | . | .
COc1ccccc1CNC(=O)c1ccc(CN2CC(=O)N3CCCCC3C2=O)cc1 (stereo not given) | . | - | . | . | . | .
O=C(CCS(=O)(=O)c1ccccc1)NNC(=O)CSc1ccccc1F | - | . | . | . | . | .
COc1ccc(C(=O)Nc2ccc(CN3CCOCC3)cc2)cc1Br | - | 15µM | - | . | . | -
COc1ccc2cnn(-c3ccc(C)cc3)c(=O)c2c1OC | 14.6µM | 23.9µM | ? | - | - | ?
COc1ccc(NC(=O)CCCn2nc(C)c3c(C)n(-c4ccccc4)nc3c2=O)cc1 | - | - | - | . | . | -
Oc1ccccc1CNc1ccc(OC(F)(F)F)cc1 | - | ? | - | . | - | ?
Cc1ccc(NC(=O)C2CCCN(C(=O)c3ccc(Cl)cc3)C2)cc1 (stereo not given) | - | ? | - | - | - | -
N=c1oc2ccccc2cc1-c1nc(-c2ccccc2)cs1 | - | 4.78µM | - | - | - | -
Cc1cc(C)c(S(=O)(=O)N2CCOC2CNC(=O)C(=O)NCCN(C)C)c(C)c1 (stereo not given) | - | - | - | . | . | -
Cc1ccc2nc(N3C(=O)CNC3=S)sc2c1 | 21µM | 1.5µM | 1.1µM | . | . | ?
CC(=O)N1N=C(c2cccc(NS(C)(=O)=O)c2)CC1c1ccc2c(c1)OCO2 (stereo not given) | - | ? | - | . | . | -
O=C(/C=C/c1ccccc1)NCc1cccnc1 | - | - | - | . | - | -
O=c1c2ccccc2nc2ccc(NCc3ccco3)nn12 | ? | 11µM | ? | 14µM | - | ?
Cn1c(CCC(N)=O)nnc1SCC(=O)Nc1ccccc1C(=O)NC1CC1 | - | - | - | . | . | -
Cc1ccc(CNC(=O)c2cc3cc(C)ccc3n2C)cc1 | . | - | . | . | . | .
O=C(CSC1=NCCS1)N1CCc2ccccc21 | 8.2µM | 13µM | ? | ? | - | 4µM
CCc1cc(C(=O)Nc2sc(C)c(CC)c2C#N)no1 | . | 15.1µM | . | - | . | .
